Source: PubChem BioAssay (National Center for Advancing Translational Sciences (NCATS))
BAZ2B inh – blocks human BAZ2B | Q9UIF8 | AlphaScreen BAZ2B-H3K14Ac peptide displacement | Potency, µM (doses to about 114 µM), for the others: at the highest dose activity change, negative = inhibition, most hits filed as inhibitors | hit rate 4.4% among 360,000 | AID 504333; further: on the % scale 0 is the no-effect control and ±100 the full control effect; nearly all actives have a fitted effect of over 60% in size
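Multi-concentration screen (max 110 uM) measuring displacement of acetylated histone H3 peptide from BAZ2B by AlphaScreen, using 50 nM protein, 50 nM peptide and 10 ug/mL streptavidin donor plus Ni-chelate acceptor beads.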
PLK1 PBD block – blocks phosphopeptide binding to human PLK1 polo-box domain. Potency, µM, for inactives: max response, negative = inhibition, most hits filed as inhibitors. P53350. hit rate 2.8% among 360,000. Plk1 PBD binding of FITC phosphopeptide, fluorescence polarization; further: series mostly up to about 57 µM; on the % scale 0 is the no-effect control and ±100 the full control effect; nearly all actives have a fitted effect of over 65% in size
HP1b chromo inh – blocks HP1-beta chromodomain binding to methylated histone tails. Potency, µM (series often up to 114 µM), without a hit: at the top dose activity change, negative = inhibition, actives largely listed as inhibitors. P83916. AlphaScreen HP1-beta / biotin-H3K9me3 peptide binding. AID 540317. hit rate 0.56% among 390,000; further: nearly all actives have a fitted effect of over 70% in size
Target sequence (P83916 whole entry, looked up): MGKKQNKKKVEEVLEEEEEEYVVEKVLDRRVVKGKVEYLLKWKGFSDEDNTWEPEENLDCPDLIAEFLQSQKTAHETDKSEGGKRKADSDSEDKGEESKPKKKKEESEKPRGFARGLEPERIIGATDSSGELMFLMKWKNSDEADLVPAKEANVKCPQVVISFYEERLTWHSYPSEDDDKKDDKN
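HP1-beta protein (50 nM final) preincubated 30 min at room temperature with biotinylated H3(1-18)K9me3 peptide (50 nM) in PBS pH 7.4, 0.01% Tween-20, then compound added for 30 min. AlphaScreen streptavidin donor/nickel chelate acceptor beads (10 ug/mL final), 30 min dark, luminescence read.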
JMJD2A Tudor inh – JMJD2A Tudor domain (human) inhibition; O75164; AID 504339; hit rate 4.4% among 390,000; Potency, µM (series often up to 114 µM), inactives show at the top dose activity change, negative = inhibition, actives largely listed as inhibitors; AlphaScreen JMJD2A-Tudor / H3K4me3 peptide binding; further: on the % scale 0 is the no-effect control and ±100 the full control effect; nearly all actives have a fitted effect of over 50% in size
Sfp PPTase inh – inhibitors of Bacillus subtilis Sfp phosphopantetheinyl transferase; Q9F4F7; Biochemical Sfp PPTase activity, qHTS; Potency, µM, for the others: largest response in the series, negative = inhibition, hits mostly inhibitors; hit rate 3.5% among 310,000; AID 1490;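 further: the enzyme is Sfp with the accession as filed and its product quenches rhodamine fluorescence; 0% = enzyme reaction without inhibitor and -100% = no enzyme wells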
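Sfp 15 nM + cpd, 15 min RT; start w/ rhodamine-CoA 5 uM, BHQ-2-YbbR 12.5 uM (final); 50 mM Hepes pH 7.6, 10 mM MgCl2, 0.01% NP-40, 0.01% BSA; read 525/598 nm at 0 and 30 min.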
G9a inh – G9a (human) methyltransferase inhibition; Q96KQ7; G9a H3K9 monomethylation, AlphaScreen, 2 h; Potency, µM (doses to about 102 µM), inactives show top-dose activity, negative = inhibition, usual class: inhibitors; hit rate 8.8% among 350,000; further: on the % scale 0 is the no-effect control and ±100 the full control effect; nearly all actives have a fitted effect of over 75% in size
Target sequence (Q96KQ7 913-1193 limits assumed): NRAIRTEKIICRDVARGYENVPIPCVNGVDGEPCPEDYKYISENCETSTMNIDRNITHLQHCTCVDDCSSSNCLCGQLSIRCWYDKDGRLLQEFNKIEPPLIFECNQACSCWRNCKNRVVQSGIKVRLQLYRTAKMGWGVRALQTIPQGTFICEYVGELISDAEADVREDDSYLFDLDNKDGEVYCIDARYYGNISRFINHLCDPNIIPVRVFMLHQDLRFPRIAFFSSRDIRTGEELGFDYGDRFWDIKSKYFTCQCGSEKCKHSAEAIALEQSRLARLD
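Signal arises when biotinylated H3K9 peptide, once monomethylated, bridges streptavidin donor and antibody-captured acceptor beads. Enzyme at 20 nM was preincubated 15 min with test compounds; peptide 500 nM and SAM 20 uM then reacted for 2 h.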
Starred values were filed as active, the others as inactive; ? = inconclusive; . = not tested or not shown; [ ] = remark or other dose. An excerpt weighted towards active compounds, which were near 12% of everything screened. The call rests on the fitted dose curve; in most records, active means well fitted curve in the direction sought with a large enough effect; inconclusive means small, poorly fitted or top-dose-only effect, or another doubt; inactive means no such curve, though single readings can be large; an effect the other way counts as inactive or inconclusive. Potency means the concentration at half of the fitted maximal effect.

SMILES	BAZ2B inh	PLK1 PBD block	HP1b chromo inh	JMJD2A Tudor inh	Sfp PPTase inh	G9a inh
O=C(c1csnn1)N1CCC[C@@]2(CCN(Cc3ccccc3)C2)C1	.	.	.	.	4.5%	-4.3%[12.7 µM]
COC(=O)Cn1c(SCc2ccccc2)nc2ccccc21	8.6%	26.7µM*	18.9%	13.0%[11.4 µM]	13.2%	33.1%
Cc1nc2nc(CNC(=O)c3cccc(F)c3)nn2c(C)c1CCC(=O)Nc1ccc(F)cc1	0.4%	.	43.0%	9.4%	.	7.7%[59 µM]
O=P(O)(O)CP(=O)(O)O	50.1µM*	.	.	.	-5.2%	7.08µM*
CN(CC(=O)Nc1ccc(Cl)c(C(F)(F)F)c1)C(=O)CCCNC(=O)c1ccc(Cl)cc1	8.1%	-0.3%	55.7%	4.1%	.	4.2%[59 µM]
COc1cc(Nc2nc3ccccc3nc2NS(=O)(=O)c2ccc([N+](=O)[O-])cc2)cc(OC)c1OC	7.94µM*	-11.7%	-25.1%	?	18.0%	.
O=C(O)COc1ccc(OCCNC[C@H](O)COc2ccccc2)cc1	.	.	.	.	1.7%	?
N#Cc1cc(N2CCCCC2)c([N+](=O)[O-])cc1C#N	-12.3%	-13.2%	47.8%	2.4%	-11.5%	2.4%
CCN(CC)C(=N)/C(C#N)=N/Nc1ccccc1	-14.9%	-0.3%	?	79.4µM*	9.5%	.
CN1CCC(C)(C(=O)Nc2ccc3c(c2)OCCO3)C1 (stereo not given)	.	-3.3%	.	.	.	.
COc1ccc(S(=O)(=O)Nc2nc3ccccc3nc2Nc2ccc3c(c2)OCO3)cc1	-28.7%	.	.	.	13.8%	-6.0%[59 µM]
O=C(O)c1ccc(-n2cccc2/C=C2/SC(=O)N(CC(=O)N3CCCC3)C2=O)cc1	8.91µM*	18.9µM*	14.1µM*	10µM*	-7.9%	8.91µM*
CCOc1cc(S(=O)(=O)n2ccnc2)ccc1Br	-29.1%	-7.6%	8.8%	-7.7%	-5.9%	?
COc1ccc(OC)c(NC(=O)c2c(NCc3ccc(N(C)C)cc3)sc3c2CCCC3)c1	11.2µM*	.	-25.3%	11.2µM*	.	12.6µM*
Cc1ccsc1/C=C/C1=Cc2c(sc(NC(=O)CSc3n[nH]c(N)n3)c2C#N)C(C)(C)C1	?	-27.4%	-20.3%	?	39.8µM*	35.5µM*
c1ccc(Nc2nc(-c3ccccn3)cs2)cc1	39.8µM*	-11.8%	11.0%	?	?	-38.5%[59 µM]
CCOc1cc(C2NC(=O)CCC2[N+](=O)[O-])cc(Br)c1OC (stereo not given)	-2.6%	26.7µM*	8.3%	-17.4%	9.9%	21.0%
CCOc1ccc(S(=O)(=O)NCc2ccc3c(c2)OCO3)cc1	-3.4%	-13.6%	27.6%	-8.6%	22.2%	3.2%
COc1ccc(CNC(=O)[C@H](Cc2ccccc2)NC(=O)C2CCN(C(=O)[C@H](C)N)CC2)cc1	4.9%	-1.9%	32.5%	-2.0%	16.6%	1.2%[12.7 µM]
Cc1occc1C(=O)Nc1ccccc1NC(=O)c1ccoc1C	.	-26.2%	-7.1%	89.1µM*	.	.
O=C(NCCc1ccccc1)C(=O)NCC1OCCCN1S(=O)(=O)c1ccc(F)cc1 (stereo not given)	-8.3%	1.6%	29.9%	2.9%	9.7%	24.9%
COc1cc(NC(=O)NNC(=O)c2cc3occc3n2C)cc(OC)c1OC	?	-7.6%	9.8%	-25.8%	14.2%	?
CC(C)n1c(SCC(=O)Nc2ccc(N3CCOCC3)cc2)nnc1-c1ccco1	-16.0%	-8.0%	30.9%	31.6µM*	5.2%	-39.4%
CCCS(=O)(=O)c1nc(S(=O)(=O)c2ccc(C)cc2)c(NCc2ccccn2)s1	-0.3%	-1.3%	49.5%	-4.8%	-4.4%	35.5µM*
CCC(C)CC(C)CC(C)C(=O)/C=C(/O)C(C)CC(C)C/C=C/C(C)C(O)C(C)C(O)CC1CCC(C)(C)O1 (stereo not given)	.	.	.	.	-0.4%	.
CC[n+]1ccc(C[n+]2ccccc2)c2ccccc21	10µM*	-16.4%	79.4µM*	?	50.1µM*	1.58µM*
